Among the data in PubChem BioAssay AID651661 (Broad Institute, 2012) are inhibition values, retold here.

Values joined by “and” are separate entries in the source; they are usually repeats but may differ in a detail not shown here. Equal entries are not always repeated. Screen size: about 350,000 compounds; about 2,300 (0.66%) were called active.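 The calls were made as follows: active = mean inhibition of at least 50% after viability correction, with every replicate also passing that limit; inconclusive = mean reaches 50% but only one of two replicates passes; inactive = the rest.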 Shown is part of a subset that was picked to be rich in actives.

The experiment in a line: EWS/Fli-driven NR0B1 reporter inhibitors, primary screen, A673 cells, NR0B1 luciferase, luminescence, MLPCN library (AID 651661).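 Also: firefly luciferase signal divided by Alamar Blue viability fluorescence both relative to DMSO.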 The settings on record: viability-normalised, at 12.6 µM, hits give high values.
Usually inhibition stands for the change of the read-out against control, counted positive when it falls. On to `COC1C(O)C(C)OC(OC2CCC3(C=O)C(CCC4C3CCC3(C)C(C5=CC(=O)OC5)CCC43O)C2)C1O` (stereo not given), for which the inhibition is 61.9% (active).

As to `CCOC(=O)[C@]12Cc3ccccc3[C@H]1N(C1CCCCC1)C(=O)c1cc(OC)ccc12`, the inhibition was 56.3% (active).

As for `C[C@]12CC[C@H](O)C[C@H]1CC[C@@H]1C2CC[C@]2(C)[C@@H](C3=CC(=O)OC3)[C@@H](O)C[C@]12O` (stereo not given in full), the inhibition was 64.9% (active).

`CN(C)CC1Oc2ccccc2OC1(O)c1ccccc1` (stereo not given): the inhibition was 55.9% (active).

In the case of `COc1ccc(C#Cc2ccc([C@H]3[C@H](CO)N4CCCCN(C(=O)Cc5ccccc5)C[C@@H]34)cc2)cc1`, the inhibition was -12.7% (inactive).

For the compound `CCN(CC)C(=O)[C@@H]1C=C2c3cccc4[nH]c(Br)c(c34)C[C@H]2N(C)C1`, the inhibition was -3.36% (inactive).

Consider `O=c1[nH]c2ccccc2n1C1CCN(C(c2ccccc2)c2nnnn2Cc2ccccc2)CC1` (stereo not given), for which the inhibition is 21.9% (inactive).

With `Brc1ccc2c(c1)CNCc1cnnn1-2`, the inhibition was -10.6% (inactive).

On to `COc1cccc(-c2nc3ccc(N4CCN(C)CC4)cc3[nH]2)c1`, for which the inhibition is 54% (active).

On to `CC1C(=O)OC2CCN3CC=C(COC(=O)C(C)(O)C1(C)O)C23` (stereo not given), for which the inhibition is 0.572% (inactive).

`Cc1nc2ccc(N3CCN(C)CC3)cc2nc1C`: the inhibition was 1.28% (inactive).

On to `Cc1cc(N2CCNC[C@@H]2C)ccc1N1CC[C@H](O)C1`, for which the inhibition is -8.38% (inactive).

As for `OC[C@@H]1[C@H]2c3ccccc3NC[C@H]2N1Cc1cccnc1`, the inhibition is 3.74% (inactive).

As for `COc1cc(OC)cc(C(=O)NCCN2CCC3(CC2)C(=O)NCN3c2ccccc2)c1`, the inhibition was -1.8% (inactive).

As to `O=C1NC(=O)N(CCc2ccc(F)cc2)C(=O)/C1=C/C=C/c1ccccc1`, the inhibition is 66.1% (active).

For the compound `O=C(NC[C@@H]1CC[C@H]2NC[C@H]2O1)C1CCCC1`, the inhibition was -22.4% (inactive).

Turning to `O=c1[nH]c2ccccc2n1C1CCN(C(c2ccnc3ccccc23)c2nnnn2Cc2ccccc2)CC1` (stereo not given), the inhibition was 6.09% (inactive).

As for `O=C(O)COc1ccccc1/C=C1\C(=O)NC(=O)N(CCC2=CCCCC2)C1=O`, the inhibition was 2.19% (inactive).

Consider `C[C@@H]1CN([C@H](C)CO)C(=O)CCCn2cc(nn2)CO[C@@H]1CN(C)C(=O)Oc1cccc2ccccc12`, for which the inhibition is 4.15% (inactive).

For the compound `C[C@]12CCC3C(CC[C@H]4C[C@@H](O)CC[C@]34C)C1CC[C@@H]2O` (stereo not given in full), the inhibition is -5.07% (inactive).

As to `COC(=O)[C@H]1[C@H](CO)[C@H]2Cn3c(ccc(-c4cccc(F)c4)c3=O)[C@@H]1N2Cc1ccccc1`, the inhibition was -28.1% (inactive).

As for `C[C@]12CCC3C(CC[C@H]4C[C@@H](O)CC[C@]34C)C1C[C@@H](O)[C@H]2O` (stereo not given in full), the inhibition is 0.611% (inactive).

Turning to `CCC(C)NC1(c2ccccc2)CCCCC1` (stereo not given), the inhibition is -1.85% (inactive).

`O=C(NCC1=C(c2ccc3ccccc3c2)C[C@@H]2CC[C@H]1N2Cc1ccco1)c1cccs1`: the inhibition is 2.23% (inactive).

For `COC(=O)C[C@@H]1CC[C@@H]2NC[C@@H](O)COC[C@H]2O1`, the inhibition was -11.3% (inactive).

Turning to `CCOC(=O)[C@]12Cc3cc(OC)ccc3[C@H]1N(C(C)C)C(=O)c1ccccc12`, the inhibition is 16.8% (inactive).

On to `C[C@H]1CN([C@@H](C)CO)C(=O)CCCn2nncc2CO[C@H]1CN(C)C(=O)Oc1cccc2ccccc12`, for which the inhibition was -6.63% (inactive) and -4.29% (inactive) and 4.35% (inactive).

Consider `O=C(O)[C@@H]1[C@@H](CO)[C@@H]2Cn3c(ccc(-c4ccccc4F)c3=O)[C@H]1N2C(=O)c1cccnc1`, for which the inhibition is -3.75% (inactive).

Consider `CC(=O)NCC1=C(c2ccc3ccccc3c2)C[C@@H]2CC[C@H]1N2Cc1ccco1`, for which the inhibition is 9.45% (inactive).

In the case of `O=C1NC(=O)N(Cc2ccco2)C(=O)/C1=C\c1ccc(-c2ccc(F)cc2)o1`, the inhibition is 20% (inactive).
